Experiment [1] in a line: Nuclear factor erythroid 2-related factor 2/antioxidant responsive element (Nrf2/ARE) small molecule agonists: qHTS cell viability counter screen in human keratinocytes (AID 1919968; active = well fitted curve in the direction sought with a large enough effect in the repeat runs; an effect the other way counts as inactive or inconclusive; also: nearly all actives have a fitted effect of over 55% in size). The procedure, abridged:
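Seed 1,500 KeratinoSens cells per well, then incubate 5 h at 37 C/5% CO2. Add compounds in DMSO and incubate 23 h. Add CellTiter-Fluor, wait 1 h and read fluorescence.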
For orientation: qHTS replaces the single test concentration by a dilution series.

Experiment [2] can be described thus: Nuclear factor erythroid 2-related factor 2/antioxidant responsive element (Nrf2/ARE) small molecule agonists: luciferase reporter gene qHTS assay in human keratinocytes (AID 1919969). Also: nearly all actives have a fitted effect of over 35% in size. Background: A reporter such as luciferase makes a cellular process visible.
The target in experiment [3] is Gonadotropin-releasing hormone receptor (Homo sapiens) (UniProt P30968). Kind of experiment: Human gonadotropin-releasing hormone receptor (GnRHR) small molecule agonists, calcium flux assay in GnRHR-HEK293 cells (AID 1920063). Also: nearly all actives have a fitted effect of over 35% in size. The procedure, abridged:
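Cells: HEK293 stably expressing human GnRHR. Steps: overnight (18 h) culture, 1 h calcium dye loading at 37 C, compound addition, kinetic fluorescence read at 480/540 nm. Each compound tested at 15 concentrations in triplicate.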
(In general: Calcium assays in cells follow changes in intracellular calcium, usually with a dye or a luminescent sensor.)

The target of experiment [4] is KiSS-1 receptor (Homo sapiens) (UniProt Q969F8). Put plainly: Human kisspeptin (KISS1R) small molecule agonists, calcium flux assay in KISS1R-HEK293 cells (AID 1920064; active = well fitted curve in the direction sought with a large enough effect in the repeat runs; an effect the other way counts as inactive or inconclusive). Put shortly: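 Cells plated and incubated 18 h; dye added, 1 h at 37 C; compounds in DMSO pinned in; signal read at 480/540 nm every second for 3 min. Each compound tested at 15 concentrations in triplicate.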
Sequence of KiSS-1 receptor (Homo sapiens) (Q969F8 whole entry, looked up): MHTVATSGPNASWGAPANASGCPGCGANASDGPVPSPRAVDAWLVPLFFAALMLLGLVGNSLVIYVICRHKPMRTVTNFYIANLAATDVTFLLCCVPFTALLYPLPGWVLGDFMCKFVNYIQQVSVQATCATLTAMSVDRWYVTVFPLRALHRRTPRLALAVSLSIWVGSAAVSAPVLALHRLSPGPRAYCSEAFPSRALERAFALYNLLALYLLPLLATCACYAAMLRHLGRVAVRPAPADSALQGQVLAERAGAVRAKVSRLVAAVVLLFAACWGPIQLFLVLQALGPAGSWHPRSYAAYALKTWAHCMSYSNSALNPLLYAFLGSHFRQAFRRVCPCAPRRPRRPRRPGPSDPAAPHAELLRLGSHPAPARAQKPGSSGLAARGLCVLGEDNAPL

Experiment [5] can be described thus: G protein-coupled receptor (GPCR) small molecule agonists, calcium flux assay: HEK293 wild type cell line counter screen (AID 1920065). Put shortly: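 Counter-screen of the Tox21 10K library for non-specific calcium release: dye-loaded cells received compounds in DMSO and were monitored by kinetic fluorescence (480/540 nm, 3 min). Fifteen concentrations, run in triplicate.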

The nature of experiment [6]: p53 small molecule agonists, cell-based qHTS assay with human liver microsomes (AID 1963577). The procedure, abridged: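 p53RE-bla reporter cells were pre-incubated 5 h at 37 C, then treated with compounds plus human liver microsomes (0.5 mg/mL final) and NADPH (0.5 mg/mL final) for 16 h at 37 C. Beta-lactamase activity was read by LiveBLAzer fluorescence after 2 h at room temperature.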

Experiment [7] is described as follows: p53 small molecule agonists, cell-based qHTS assay with rat liver microsomes (AID 1963578). The procedure, abridged:
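p53RE-bla cells were exposed to compounds together with rat liver microsomes (0.5 mg/mL final) and NADPH (0.5 mg/mL final) for 16 h at 37 C, then read by LiveBLAzer beta-lactamase fluorescence after 2 h at room temperature.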

A short description of experiment [8]: p53 small molecule agonists, cell-based qHTS assay with human liver microsomes: qHTS cell viability counter screen (AID 1963579). Also: nearly all actives have a fitted effect of over 45% in size. Also: potency is read from the fitted curve at half-maximal effect. Put shortly:
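p53RE-bla cells (4,000/well) were pre-incubated 5 h at 37 C, then given compounds in DMSO plus human liver microsomes (0.5 mg/mL final) and NADPH (0.5 mg/mL final) for 16 h at 37 C. Viability was read by CellTiter-Glo luminescence.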

Experiment [9] can be described thus: p53 small molecule agonists, cell-based qHTS assay with rat liver microsomes: qHTS cell viability counter screen (AID 1963580). Also: nearly all actives have a fitted effect of over 45% in size. The procedure, abridged: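 HCT-116 p53RE-bla, 4,000 cells/well, 5 h pre-incubation; cpd + rat liver microsomes 0.5 mg/mL + NADPH 0.5 mg/mL (final); 16 h, 37 C; CellTiter-Glo, 30 min RT; luminescence.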
A short description of experiment [10]: p53 small molecule agonists, cell-based qHTS assay: qHTS cell viability counter screen (AID 1963581). Also: nearly all actives have a fitted effect of over 45% in size. The procedure, abridged: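 Cells: HCT-116 with p53 response element-driven beta-lactamase. Treatment: 16 h, 37 C, compounds in DMSO. Read: CellTiter-Glo luminescence after 30 min RT.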
The nature of experiment [11]: p53 small molecule agonists, cell-based qHTS assay (AID 1963582; active = well fitted activation curve with a large enough effect in the signal ratio in the repeat runs, not every such curve was filed as active; the % refers to the signal ratio). Put shortly:
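Quantitative HTS in p53RE-bla cells: after a 5 h settling period, compounds delivered in DMSO were left on cells for 16 h at 37 C, and reporter induction was measured as fluorescence following 2 h substrate loading.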

Experiment [12] deals with 5-hydroxytryptamine receptor 2A (Homo sapiens) (UniProt P28223). Kind of experiment: 5-hydroxytryptamine receptor 2A (HTR2A) small molecule antagonists, cell-based qHTS assay (AID 1963586). Also: nearly all actives have a fitted effect of over 45% in size. Put shortly:
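Antagonist-mode intracellular calcium assay: DOI (4 nM) added after 5 min compound pre-incubation at room temperature to dye-loaded HTR2A-CHO cells. Fluorescence followed for 3 min, sampled every second.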

Experiment [13] shares this target. Put plainly: 5-hydroxytryptamine receptor 2A (HTR2A) small molecule agonists, cell-based qHTS assay (AID 1963587). Also: nearly all actives have a fitted effect of over 30% in size. The procedure, abridged:
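Kinetic calcium-flux fluorescence (2 min, 1 sec intervals) after compound addition in agonist mode. HTR2A-CHO cells were cultured 18 h, then dye-loaded 1 h at 37 C.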

In experiment [14] the target is Muscarinic acetylcholine receptor M1 (Homo sapiens) (UniProt P11229). Kind of experiment: Cholinergic receptor muscarinic 1 (CHRM1) small molecule antagonists, cell-based qHTS assay (AID 1963588). Also: nearly all actives have a fitted effect of over 40% in size. The procedure, abridged:
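CHRM1-CHO calcium-flux assay, antagonist mode. Cells were seeded 18 h, dye-loaded 1 h at 37 C and given compound for 5 min at RT, then acetylcholine was added at 50nM. FDSS fluorescence was read 3 min; 15 concentrations, three runs.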

Experiment [15] shares this target. Put plainly: Cholinergic receptor muscarinic 1 (CHRM1) small molecule agonists, cell-based qHTS assay (AID 1963589). Also: nearly all actives have a fitted effect of over 35% in size. The procedure, abridged: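 Agonist-mode qHTS in CHO cells stably carrying human muscarinic M1. Intracellular calcium is tracked by fluorescence every second after compound transfer; each compound runs at 15 concentrations in three independent runs.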

Experiment [16] in a line: cAMP Responsive Elements (CRE) small molecule agonists, cell-based qHTS assay (AID 1963590). The procedure, abridged: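 Agonist mode qHTS in CRE-bla HEK 293T cells: compounds dosed from DMSO for 3 h at 37 C/5% CO2, followed by LiveBLAzer B/G FRET substrate for 2 h at room temperature.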
A short description of experiment [17]: cAMP Responsive Elements (CRE) small molecule antagonists, cell-based qHTS assay (AID 1963591; active = well fitted inhibition curve with a large enough effect in the signal ratio in the repeat runs, not every such curve was filed as active; the % refers to the signal ratio). Put shortly:
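Antagonist mode: test compounds are co-incubated with the adenylyl cyclase activator NKH477 (0.25 uM final) on CRE-bla HEK293T cells for 3 h at 37 °C, followed by LiveBLAzer substrate loading.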

For experiment [18], the target named is Beta-2 adrenergic receptor (Homo sapiens) (UniProt P07550). Kind of experiment: Adrenergic beta2 receptor (ADRB2) small molecule antagonists, cell-based qHTS assay (AID 1963592). Also: series mostly up to about 92 µM; nearly all actives have a fitted effect of over 50% in size. The procedure, abridged:
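Cells (CHO, stable ADRB2 overexpression) incubated 18-20hr at 37C; compounds added from DMSO; agonist mix (1nM isoproterenol, 100uM IBMX, 25uM Ro-20-1724) added; 0.5hr RT; d2-cAMP and anti-cAMP-cryptate added; 1hr RT; 665/615 nm read.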

The target in experiment [19] is D(2) dopamine receptor (Homo sapiens) (UniProt P14416). Kind of experiment: Dopamine D2 receptor (DRD2) small molecule agonists, cell-based qHTS assay (AID 1963594). Also: nearly all actives have a fitted effect of over 35% in size. Put shortly:
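cAMP accumulation in DRD2-HEK293 cells measured by HTRF after 1 h detection; compounds added 10 min before NKH477 (200nM […]) forskolin-analogue stimulation, 30 min at room temperature, with Ro20-1724 present at 0.1 mM final.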

Experiment [20] shares this target. Put plainly: Dopamine D2 receptor (DRD2) small molecule antagonists, cell-based qHTS assay (AID 1963595; active = well fitted inhibition curve with a large enough effect in the signal ratio in the repeat runs, with a control signal flat; the % refers to the signal ratio). Put shortly:
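DRD2-HEK293; 0.1 mM Ro20-1724; cpd 10 min RT; NKH477 200 nM + quinpirole 12 nM, 30 min RT; HTRF cAMP (cAMP-d2/anti-cAMP cryptate), 665/620 nm ratio after 1 h.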

Values without a mark were called inactive. Results filed as inconclusive are left out. Activity calls are given as the source filed them. Unless noted, calls follow the shape of the full dose curve.
% is scaled to controls: 0 for no effect and ±100 for the full control effect.

Sequence of D(2) dopamine receptor (Homo sapiens) (P14416 whole entry, looked up): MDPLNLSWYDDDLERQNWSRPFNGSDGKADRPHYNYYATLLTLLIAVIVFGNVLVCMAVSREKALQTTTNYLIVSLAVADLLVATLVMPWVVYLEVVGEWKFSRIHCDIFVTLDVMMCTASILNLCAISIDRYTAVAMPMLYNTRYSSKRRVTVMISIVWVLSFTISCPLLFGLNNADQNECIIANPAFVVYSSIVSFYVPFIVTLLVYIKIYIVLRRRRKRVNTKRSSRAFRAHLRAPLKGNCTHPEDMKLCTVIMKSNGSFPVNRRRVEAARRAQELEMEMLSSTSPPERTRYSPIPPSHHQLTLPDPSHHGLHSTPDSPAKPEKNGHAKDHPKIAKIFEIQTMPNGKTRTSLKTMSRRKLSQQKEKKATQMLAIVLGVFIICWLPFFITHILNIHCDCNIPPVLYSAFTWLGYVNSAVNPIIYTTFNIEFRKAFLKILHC
Sequence of Muscarinic acetylcholine receptor M1 (Homo sapiens) (P11229 whole entry, looked up): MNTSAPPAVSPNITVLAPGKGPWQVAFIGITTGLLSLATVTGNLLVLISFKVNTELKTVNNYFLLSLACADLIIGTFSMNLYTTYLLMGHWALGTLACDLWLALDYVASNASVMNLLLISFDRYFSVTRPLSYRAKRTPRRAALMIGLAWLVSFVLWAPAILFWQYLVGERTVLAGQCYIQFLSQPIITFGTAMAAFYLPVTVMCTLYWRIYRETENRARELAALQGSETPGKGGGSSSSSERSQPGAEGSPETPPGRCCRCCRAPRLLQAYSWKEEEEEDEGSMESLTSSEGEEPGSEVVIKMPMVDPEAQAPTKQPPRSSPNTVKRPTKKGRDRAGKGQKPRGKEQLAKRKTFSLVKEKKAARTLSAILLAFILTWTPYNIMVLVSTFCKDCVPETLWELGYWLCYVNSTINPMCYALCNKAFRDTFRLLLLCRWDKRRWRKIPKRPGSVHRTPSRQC
Sequence of Gonadotropin-releasing hormone receptor (Homo sapiens) (P30968 whole entry, looked up): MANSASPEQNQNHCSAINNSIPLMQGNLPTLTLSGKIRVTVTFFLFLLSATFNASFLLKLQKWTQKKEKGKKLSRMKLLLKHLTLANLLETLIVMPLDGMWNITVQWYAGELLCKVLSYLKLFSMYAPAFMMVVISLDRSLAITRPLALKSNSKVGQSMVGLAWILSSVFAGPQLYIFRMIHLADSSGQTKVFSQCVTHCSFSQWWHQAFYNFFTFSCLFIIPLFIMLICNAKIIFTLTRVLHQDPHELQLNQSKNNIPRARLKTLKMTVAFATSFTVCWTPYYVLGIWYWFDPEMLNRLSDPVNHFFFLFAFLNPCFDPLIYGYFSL
Sequence of 5-hydroxytryptamine receptor 2A (Homo sapiens) (P28223 whole entry, looked up): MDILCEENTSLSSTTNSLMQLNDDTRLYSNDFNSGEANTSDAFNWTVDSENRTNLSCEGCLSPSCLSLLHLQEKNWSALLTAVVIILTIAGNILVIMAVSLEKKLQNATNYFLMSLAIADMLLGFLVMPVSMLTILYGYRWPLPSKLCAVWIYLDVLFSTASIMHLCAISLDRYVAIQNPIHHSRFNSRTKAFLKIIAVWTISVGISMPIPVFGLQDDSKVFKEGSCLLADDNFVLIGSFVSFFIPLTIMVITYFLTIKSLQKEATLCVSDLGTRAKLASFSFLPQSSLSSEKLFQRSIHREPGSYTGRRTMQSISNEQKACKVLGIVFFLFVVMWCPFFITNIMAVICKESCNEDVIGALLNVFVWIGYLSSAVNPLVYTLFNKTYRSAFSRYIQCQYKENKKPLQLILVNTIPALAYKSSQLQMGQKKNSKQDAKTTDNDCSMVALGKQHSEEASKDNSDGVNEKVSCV
Sequence of Beta-2 adrenergic receptor (Homo sapiens) (P07550 whole entry, looked up): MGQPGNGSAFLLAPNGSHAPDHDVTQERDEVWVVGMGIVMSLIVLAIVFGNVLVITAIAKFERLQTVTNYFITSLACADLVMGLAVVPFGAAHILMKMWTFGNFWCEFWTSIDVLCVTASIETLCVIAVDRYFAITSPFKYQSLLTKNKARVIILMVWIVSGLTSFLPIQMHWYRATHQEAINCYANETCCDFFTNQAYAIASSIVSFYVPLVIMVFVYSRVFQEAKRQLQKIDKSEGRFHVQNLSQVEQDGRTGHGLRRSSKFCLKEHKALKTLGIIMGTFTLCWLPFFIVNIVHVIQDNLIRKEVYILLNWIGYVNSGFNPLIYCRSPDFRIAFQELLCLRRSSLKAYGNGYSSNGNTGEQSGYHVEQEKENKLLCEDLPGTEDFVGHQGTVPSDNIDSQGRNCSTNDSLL

With `COCCOCC(OC)OC`, the Potency result in [1], in experiment [2], in experiment [3], in experiment [6], in [7] and in experiment [8] was “inactive” throughout. Moreover, the Potency entry in experiment [9], in experiment [10], in experiment [11], in [12], in experiment [13] and in experiment [14] was “inactive” in each case. For the same compound, the Potency entry in experiment [15], in [16], in experiment [17], in [18], in [19] and in experiment [20] was “inactive” in each case. The result in experiment [4] and in experiment [5] was inactive.

On to `CCc1cccc(C)c1N(C(=O)CS(=O)(=O)O)C(C)COC` (configuration not stated), for which the Potency result in experiment [1], in [2], in experiment [3], in experiment [6], in experiment [7] and in experiment [8] was “inactive” each time. The Potency result in experiment [9], in experiment [10], in experiment [11], in [12], in [13] and in experiment [14] was “inactive” each time. The Potency entry in experiment [15], in experiment [16], in experiment [17], in experiment [18], in [19] and in experiment [20] was “inactive” each time. Further, the result in experiment [4] and in [5] was inactive.

`CCO[Si](OCC)(OCC)OCC`: the Potency result in experiment [1], in [2], in [3], in [6], in [7] and in experiment [8] was “inactive” in each case. Moreover, the Potency result in [9], in experiment [10], in [11], in experiment [12], in experiment [13] and in [14] was “inactive” in each case. Further, the Potency result in experiment [15], in experiment [16], in experiment [17], in experiment [18], in experiment [19] and in experiment [20] was “inactive” in each case. The result in experiment [4] and in experiment [5] was inactive.

As for `CC1(C)CC(OC(=O)CCCCCCCCC(=O)OC2CC(C)(C)NC(C)(C)C2)CC(C)(C)N1`, the values for the activity change, negative = cytotoxicity in experiment [1], in experiment [9] and in experiment [10] were -0.0002% [at 19 µM], 20.2% [at 13.5 µM] and -0.213% [at 13.5 µM], respectively. For the same compound, in [2], the activity, positive = activation is -1.35% [at 19 µM]. The activity change in experiment [3] is 1.96% [at 11.8 µM, stronger effect = higher value]. Also, the activation in [4] is 3.13% [at 15.8 µM]; in experiment [5], 0.376% [at 11.8 µM]; in [6], 1.98% [at 13.5 µM]; in [7], 0.45% [at 13.6 µM]; in experiment [11], -3.4% [at 13.5 µM]; in [13] it was 2.3% [at 15.9 µM]. Further, the activation was -1.98% [at 15.8 µM] in experiment [15], 1.42% [at 19 µM] in [16] and -4.7% [at 19 µM] in experiment [19]. Further, the Potency in experiment [8] is 884 nM (active). Moreover, the activity, negative = inhibition in experiment [12] was -5.05% [at 12.7 µM]; in experiment [14] it was 30.1% [at 12.6 µM]. For the same compound, the values for the activity change, negative = inhibition in [17], in experiment [18] and in experiment [20] were -9.13% [at 18.9 µM], 8.71% [at 19 µM] and 0.47% [at 18.9 µM], respectively.

Take `C=CC(C)C#N` (configuration not stated): the Potency result in [1], in experiment [2], in experiment [3], in experiment [6], in experiment [7] and in experiment [8] was “inactive” throughout. The Potency result in experiment [9], in experiment [10], in [11], in [12], in experiment [13] and in experiment [14] was “inactive” in each case. Moreover, the Potency result in experiment [15], in [16], in [17], in experiment [18], in [19] and in [20] was “inactive” each time. In addition, the result in [4] and in experiment [5] was inactive.

For `O=C(CCCl)NCCc1ccccc1`, the Potency result in experiment [1], in experiment [2], in [3], in experiment [6], in [7] and in experiment [8] was “inactive” throughout. The Potency result in [9], in experiment [10], in experiment [11], in experiment [12], in experiment [13] and in [14] was “inactive” in each case. Moreover, the Potency result in experiment [15], in experiment [16], in [17] and in [18] was “inactive” in each case. For the same compound, the result in experiment [4] and in experiment [5] was inactive.

In the case of `CC(C)c1cc(C(C)C)cc(C(C)C)c1`, the Potency result in [1], in experiment [2], in experiment [3], in experiment [6], in experiment [7] and in experiment [8] was “inactive” each time. For the same compound, the Potency entry in [9], in [10], in experiment [11], in [12], in experiment [13] and in experiment [14] was “inactive” throughout. Besides, the Potency result in experiment [15], in experiment [16], in experiment [17], in experiment [18] and in experiment [19] was “inactive” each time. Further, the result in [4] and in experiment [5] was inactive.

The record behind these values is PubChem BioAssay (Tox21).
